Source: PubChem BioAssay (NCATS)
Records with an inconclusive call do not appear. Values without a mark were called inactive. Calls follow the shape of the dose curve; as a rule, active = well fitted curve in the direction sought with a large enough effect; inconclusive = small, poorly fitted or top-dose-only effect, or another doubt; inactive = no such curve, though single readings can be large; an effect the other way counts as inactive or inconclusive.

assay: MultiTox-Fluor Cytotoxicity Assay - LYMP1-001 - Dead Cells (AID 946); conditions: LYMP1-001 lymphoblastoid cells, dead-cell protease fluorescence; series mostly up to 92.2 µM; cytotoxicity (dead cells): at the top concentration;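 also: 0% = DMSO and 100% = tetraoctylammonium bromide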
Description: NIH Chemical Genomics Center [NCGC]
NIH Molecular Libraries Screening Centers Network [MLSCN]
National Institutes of Environmental Health Sciences [NIEHS]
National Toxicology Program [NTP]
We have developed a 1536-well cell-based assay for quantitative high throughput screening (qHTS) against a number of cell lines to determine in vitro cytotoxicity of small molecules. This particular assay uses a human lymphoblastoid cell line (LYMP1-001) purchased from Coriell Institute for Medical Research.
NCGC Assay Protocol Summary:
The MultiTox-Fluor Cytotoxicity Assay (Promega) is a homogeneous method to simultaneously measure the relative number of live and dead cells in culture by detecting changes in cell membrane integrity. There are two fluorogenic peptide substrates in the assay reagent. Viable cells are determined when the cell-permeant substrate (GF-AFC) enters the cell and is cleaved by protease from live cells resulting in liberated fluorophore. This live-cell protease activity restricted to viable cells is proportional to cell number. The dead cells are determined by using fluorogenic cell-impermeant peptide substrate (bis-AAF-R110) which cleaved by dead cell proteases leaking from damaged cell membrane.
Using the MultiTox-Fluor Cytotoxicity Assay, the relative number of dead cells was measured in the lymphoblastoid cell line with complete culture medium following compound treatment for 16 hours. The assay was performed in opaque black Kalypsys 1536-well plates. In the screen, tetraoctylammonium bromide was used as positive control. Library compounds were measured for their ability to cause acute toxicity in the cell line, as reflected by an increase in dead cell protease activity, in a concentration-dependent manner. Data were normalized to the controls for basal activity (DMSO only) and 100% stimulation (15 uM tetraoctylammonium bromide). AC50 values were determined from concentration-response data modeled with the standard Hill equation.
qHTS protocol for MultiTox-Fluor Cytotoxicity assay
[Step] [Parameter] [Value] [Description]
1. Reagent; 5 uL; 2500 lymphoblastoid cells/well
2. Time; 5 hr; 37 C incubation
4. Controls; 23 nL; Tetraoctylammonium bromide 6.4pM to 92 uM
5. Time; 16 hr; 37 C incubation
6. Reagent; 5 uL; MuliTox-Fluor Assay reagent
7. Time; 60 min; Room Temperature
8. Detection; dead-cell fluorescence (Ex/Em=485/520); EnVision plate reader
Keywords: cytotoxicity, lymphoblastoid cell line, fluorescence, NTPHTS, NTPHTS_NCGC, NIEHS, EPA, DSSTox, MLSMR, MLSCN, NIH Roadmap, qHTS, NCGC

| SMILES | cytotoxicity (dead cells) [%] |
| --- | --- |
| Cc1occc(=O)c1O | -0.162 |
| CC1=CC(=O)CC(C)(C)C1(O)/C=C/C(C)=C\C(=O)O (stereo not given) | -11.4 |
| COS(C)(=O)=O | 4.5 |

assay: MultiTox-Fluor Cytotoxicity Assay - LYMP1-001 - Live Cells (AID 947); conditions: LYMP1-001 lymphoblastoid cells, live-cell protease fluorescence viability; series mostly up to 92.2 µM; activity change, negative = cytotoxicity: at the top concentration;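 also: 0% = DMSO only and full inhibition = tetraoctylammonium bromide control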

| SMILES | activity change, negative = cytotoxicity [%] |
| --- | --- |
| Cc1occc(=O)c1O | 2.8 |
| CC1=CC(=O)CC(C)(C)C1(O)/C=C/C(C)=C\C(=O)O (stereo not given) | -28.5 |
| COS(C)(=O)=O | 3.46 |

assay: Cell Viability - LYMP1-002 - Assay at 16 hr (AID 948); conditions: LYMP1-002 lymphoblastoid cell viability; series mostly up to 92.2 µM; activity change, negative = cytotoxicity: at the top concentration;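 also: 0% = DMSO alone and full effect = 92 µM tetraoctylammonium bromide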
Summary of the method: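 ATP luminescence (CellTiter-Glo) was measured after 16 hr compound exposure at 37 C of 2500 lymphoblastoid LYMP1-002 cells per well. Concentration-response curves were fitted with the Hill equation to give AC50.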

| SMILES | activity change, negative = cytotoxicity [%] |
| --- | --- |
| Cc1occc(=O)c1O | -7.31 |
| CC1=CC(=O)CC(C)(C)C1(O)/C=C/C(C)=C\C(=O)O (stereo not given) | -0.467 |
| COS(C)(=O)=O | -0.6 |

assay: MultiTox-Fluor Cytotoxicity Assay - LYMP1-002 - Live Cells (AID 955); conditions: LYMP1-002 lymphoblastoid live-cell protease fluorescence viability; series mostly up to 46.1 µM; viability change, negative = cytotoxic: at the top concentration; also: % is scaled to controls: 0 for no effect and ±100 for the full control effect
Summary of the method: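 Human lymphoblastoid LYMP1-002 cells, 2500/well in complete medium, rested 5 hr at 37 C, then exposed to compounds for 16 hr at 37 C. Live-cell protease cleavage of GF-AFC read by fluorescence (Ex/Em 405/510) after 60 min at room temperature; AC50 from Hill fits.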

| SMILES | viability change, negative = cytotoxic [%] |
| --- | --- |
| Cc1occc(=O)c1O | 4.15 |
| CC1=CC(=O)CC(C)(C)C1(O)/C=C/C(C)=C\C(=O)O (stereo not given) | 1.16 |
| COS(C)(=O)=O | -2.28 |

assay: MultiTox-Fluor Cytotoxicity Assay - LYMP1-002 - Dead Cells (AID 960); conditions: LYMP1-002 lymphoblastoid cells, dead-cell protease fluorescence; series mostly up to 46.1 µM; cytotoxicity (dead cells): at the top concentration;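 also: 0% = DMSO and 100% = tetraoctylammonium bromide; nearly all actives have a fitted effect of over 60% in size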
Summary of the method: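 Human lymphoblastoid cells (LYMP1-002), 2500/well in complete medium, were exposed to compounds for 16 hr at 37 C. Dead-cell protease activity was read as bis-AAF-R110 fluorescence (Ex/Em 485/520), normalized to DMSO and 15 uM tetraoctylammonium bromide; AC50 from Hill fits.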

| SMILES | cytotoxicity (dead cells) [%] |
| --- | --- |
| Cc1occc(=O)c1O | 7.57 |
| CC1=CC(=O)CC(C)(C)C1(O)/C=C/C(C)=C\C(=O)O (stereo not given) | 27.8 |
| COS(C)(=O)=O | -6.13 |
